# Screens as filed in PubChem BioAssay.
# ADAM17 inh = inhibits human ADAM17 | P78536 | recombinant ADAM17, EDANS/DABCYL FRET peptide cleavage | inhibition, % at 6.95 µM | actives 0.83% (n = 370,000) | AID 720648;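 active = inhibition above the mean of compounds lying between control limits plus 3 SD, set per campaign, cut at about 8.5% in these data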;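 also: 0% = DMSO-only wells as the low control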
# A3A deaminase = human APOBEC3A DNA deaminase inhibition; P31941; recombinant A3A, FAM/TAMRA ssDNA deamination fluorescence; inhibition, % at 20 µM; actives 0.41% (n = 330,000); AID 493011;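 active = at least 40% inhibition at 20 µM here, with at most 30% in a related deaminase screen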;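 also: plate controls were A3A with DMSO for no effect and wells lacking A3A enzyme for full effect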
# Target sequence (P31941 whole entry, looked up): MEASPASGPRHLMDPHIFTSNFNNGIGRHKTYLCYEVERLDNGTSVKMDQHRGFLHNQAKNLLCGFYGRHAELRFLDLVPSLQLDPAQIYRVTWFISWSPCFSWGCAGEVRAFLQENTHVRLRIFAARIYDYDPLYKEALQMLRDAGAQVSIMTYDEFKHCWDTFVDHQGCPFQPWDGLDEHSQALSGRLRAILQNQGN
# A3G deaminase = blocks human APOBEC3G single-stranded DNA deamination. Q9HC16. recombinant A3G, ssDNA deamination FAM/TAMRA fluorescence. inhibition, % at 20 µM. actives 0.28% (n = 330,000). AID 493012;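 active = inhibition of at least 40% at 20 µM, with no more than 30% in the related APOBEC3A deaminase screen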;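 also: plate controls were DMSO wells with A3G for no effect and wells lacking A3G enzyme for full effect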
# Target sequence (Q9HC16 whole entry, looked up): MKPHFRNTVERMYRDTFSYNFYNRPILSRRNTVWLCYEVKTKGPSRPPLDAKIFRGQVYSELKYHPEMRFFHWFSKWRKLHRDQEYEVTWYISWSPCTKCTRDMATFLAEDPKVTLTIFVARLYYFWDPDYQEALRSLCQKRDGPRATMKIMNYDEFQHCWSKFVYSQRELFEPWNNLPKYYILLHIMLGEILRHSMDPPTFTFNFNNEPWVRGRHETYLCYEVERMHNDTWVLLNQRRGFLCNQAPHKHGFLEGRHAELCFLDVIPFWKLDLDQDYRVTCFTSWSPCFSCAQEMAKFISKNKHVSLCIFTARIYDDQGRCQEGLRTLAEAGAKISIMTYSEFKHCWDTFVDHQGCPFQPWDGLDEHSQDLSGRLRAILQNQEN
# NRP1-CendR mod = NRP-1/CendR interaction modulation; actives 0.85% (n = 360,000); FAM-RPARPAR peptide binding to NRP-1, fluorescence polarization; inhibition, % at 25 µM; O14786; AID 602438;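 active = inhibition or corrected inhibition above about 18%, plus a signal ratio from 0.5 to 1.5, limit read from the data, passing the limit was not always enough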
# ADAM10 inh = inhibits human ADAM10; O14672; recombinant ADAM10, EDANS/DABCYL FRET peptide cleavage, 3 h; inhibition, % at 7 µM; actives 0.62% (n = 370,000); AID 720582;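 active = inhibition above a per-campaign cutoff equal to the mean of compounds falling between control-based bounds plus 3 SD, cut at about 20% in these data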;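 also: 0% = DMSO wells while the 100% control is not disclosed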
# APOBEC3A confirm = APOBEC3A (human) deaminase inhibition, confirmed. shares compounds with A3A deaminase. recombinant A3A, ssDNA deaminase UDG fluorescence assay. inhibition, % at 20 µM. actives 63% (n = 1,400);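 active = inhibition reaching a set limit, 80% of the first screen's cutoff, at 20 µM in any replicate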;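 also: plate controls were DMSO wells with A3A for no effect and wells lacking A3A enzyme for full effect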
# UDG A3A counter = UDG inhibition in APOBEC3A counter-screen. AID 504714. inhibition, % at 20 µM. UDG counterscreen, FAM/TAMRA uracil oligo fluorescence. shares compounds with A3A deaminase. 1,000 tested, under 10 active; call rule not given here
# Numbers without * were called inactive; / = no result given. The list is not random: actives were taken first. Their share in the collection is about 2.4%.
SMILES,ADAM17 inh,A3A deaminase,A3G deaminase,NRP1-CendR mod,ADAM10 inh,APOBEC3A confirm,UDG A3A counter
Cc1ccccc1C(=O)NC(=S)Nc1ccc(Cc2ccncc2)cc1,3,-4,-5,8,6,/,/
CCn1c(Cc2cccs2)nnc1SCC(=O)Nc1ccc2c(c1)OCCO2,3,/,/,/,-2,/,/
Cc1ccc(-c2ccc(CN3C(C)C(=O)N(Cc4cn(CCC5OCCO5)nn4)CCS3(=O)=O)cc2)cc1 (stereo not given),3,/,/,1,-6,/,/
CCOC(=O)C1=C(C)N(c2ccc(OC)cc2)C(=O)/C1=C\c1cccs1,2,-1,-11,-20,7,/,/
O=C(N[C@H](C(=O)N1CCC[C@H]1C(=O)NCCc1ccccc1Cl)c1ccccc1)C1CCCC1,-2,/,/,/,-14,/,/
CSc1nc(-c2ccco2)nn1C(=O)Cc1ccccc1,-2,94*,-3,-1,8,-2,-3
Cc1c(C(=O)OC(C)C(C)C[N+](C)(C)C)oc2ccccc12 (stereo not given),1,83*,24,2,1,81*,-3
CCOC(=O)c1ccc2c(c1)N(CC)C(=O)c1ccccc1S2,/,52*,12,12,/,72*,-3
COc1cccc(N2CCN(CC(=O)NC(=O)NCc3ccco3)CC2)c1,-3,47*,25,-8,-6,27*,-4
O=C1CCC[C@H]2C[C@H](NCc3ccc(F)cc3)CC[C@]23CCCN13,-4,/,/,/,-8,/,/
Cc1cccc(C(=O)Oc2ccc(/C=N/NC(=O)c3cc(O)cc(O)c3)cc2)c1,-1,69*,24,16,2,77*,2
CCN1CCN(c2ccc(S(=O)(=O)N3CCCCC3)cc2NC(=O)/C=C/c2ccc(OC(F)F)cc2)CC1,2,46*,12,11,2,59*,2
Cc1cc(-c2n[nH]c(=S)n2-c2ccccc2)nn1C,-2,1,16,-4,8,/,/
Cn1c(=O)c(C(=O)COC(=O)c2cc(-c3ccco3)nc3ccccc23)c(N)n(CC2CC2)c1=O,/,47*,28,/,/,32*,/
CO/N=C/c1ccc(N2CCN(C(=O)c3ccc(F)cc3)CC2)c([N+](=O)[O-])c1,3,0,-8,-7,2,/,/
COc1cc(NC(=O)c2[nH]c(C)c(C(C)=O)c2C)c(OC)cc1Cl,-3,/,/,/,1,/,/
CC(C)(C)c1ccc(CCC2OCC(C[N+]3(C)CCOCC3)O2)cc1 (stereo not given),-3,45*,19,2,-1,73*,-1
CS(=O)(=O)c1ccc(-c2nnn(CC(N)=O)n2)cc1,-4,50*,8,-7,-1,17,/
CNc1nc(-c2ccccc2)nc(-c2ccccc2)c1C#N,3,-2,-8,12,-20,/,/
CSC1=NCCN1CCOc1ccccc1,0,65*,16,5,0,55*,-2
Cc1cc(-c2cc(NC(=O)Cc3c[nH]c4ccccc34)ccc2N(C)c2cccnc2)ccc1F,-1,/,/,/,-6,/,/
O=C(c1ccccc1Oc1ccccc1)N1CCC(Oc2cccnc2)CC1,-5,/,/,/,-4,/,/
O=C(O)c1nsc(Cl)c1Cl,-1,99*,-4,0,7,-1,-3
COc1cccc(/C=N/NC(=O)c2cc(C34CC5CC(CC(C5)C3)C4)[nH]n2)c1,-2,-5,-9,-2,3,/,/
CC(C)C(NC(=O)COc1ccc2ccccc2c1)C(=O)N/N=C/C=C/c1ccccc1 (stereo not given),-1,41*,16,1,-1,63*,3
SMILES,ADAM17 inh,A3A deaminase,A3G deaminase,NRP1-CendR mod,ADAM10 inh,APOBEC3A confirm,UDG A3A counter
Nc1[nH]n(-c2ccccc2)c(=O)c1N=Nc1ccc(F)cc1,3,/,/,/,4,/,/
C[C@H]1[C@@H](NC(=O)C#Cc2ccccc2)CC[C@@]23CCCN2C(=O)CCC[C@@H]13,1,/,/,/,0,/,/
CCOc1cc(N2CCOCC2)c(OCC)cc1NS(=O)(=O)c1ccc(Cl)s1,1,60*,9,13,-7,21,/
O=C(NC(=S)Nc1ccccc1C(=O)O)c1cncc(Br)c1,-18,41*,12,2,-70,18*,-3
O=C(CSc1ccccn1)Nc1cccc2ccccc12,2,60*,8,-8,7,44*,-3
O=C(NCC1CCN(C(=O)C(=O)c2cc3ccccc3o2)CC1)c1ccc2c(c1)OCC2,2,/,/,/,6,/,/
COc1ccc(Cl)cc1CC1(C)C(=O)Nc2ccc(-c3ccccc3OC)cc21 (stereo not given),6,/,/,9,5,/,/
CC(=O)OCCn1c(C)[n+](CCOC(C)=O)c2cc(Cl)c(Cl)cc21,-4,82*,14,9,-13,81*,-1
O=C(COc1ccc(Br)cc1Br)NN1C(=O)c2ccccc2C1=O,2,55*,-9,-4,13,11*,8
CCOC(=O)c1[nH]cnc1C(=O)N1CCC(C)CC1,2,1,-8,-10,6,/,/
CC1(C)CC2CC(C)(CN2S(=O)(=O)c2cccc(C(=O)OCC(=O)NC(N)=O)c2)C1 (stereo not given),-5,54*,4,13,5,1,/
CC(=O)c1ccc2c3c(cccc13)C(=O)N(c1c(C)nn(C)c1C)C2=O,-1,48*,28,3,6,4,/
Fc1ccc(-n2c(-c3ccco3)n[nH]c2=S)cc1,-4,/,/,17,-8,/,/
COc1ccc([C@@H]2[C@@H]3C(=O)N(C(C)(C)C)C(=O)[C@@H]3[C@]3(Cc4ccccc4)C(=O)N(c4ccc(Br)cc4)C(=O)N23)cc1,/,-6,-14,-4,/,/,/
COc1ccc2c(c1)sc(=N)n2C,-1,44*,15,1,-4,29,/
Nc1nc2c(ncn2[C@@H]2O[C@H](C(=O)N[C@H](Cc3ccccc3)C(=O)NCCCc3ccccc3)[C@@H](O)[C@H]2O)c(=O)[nH]1,3,/,/,/,2,/,/
Cc1cc(=O)n2nc(N3CCCC(C(=O)N4CCc5ccccc54)C3)sc2n1 (stereo not given),/,-2,-2,-4,/,/,/
COc1cc(/C=C(/C#N)C(=O)NCCCc2ccccc2)ccc1OCC(=O)O,2,40*,11,4,-2,67*,1
CCC(CO)Nc1cccc2c1S(=O)(=O)N(Cc1cn(Cc3ccc(Cl)cc3)nn1)Cc1ccccc1O2 (stereo not given),1,/,/,/,-11,/,/
COc1ccc(S[C@]2(C(=O)N3CCCC3)CC(=O)N(C(=O)c3ccccc3)[C@@H]2c2ccc(OC)cc2)cc1,6,/,/,/,5,/,/
O=C1NC(=S)SC1=C1CCCC1,-1,62*,21,-71,7,58*,-3
COc1ccc(S[C@]2(C(=O)N3CCN(C(C)=O)CC3)CC(=O)N[C@@H]2c2ccc(OC)cc2)cc1,-1,/,/,/,-2,/,/
